Measurements published in PubChem BioAssay (NCI).
This is part of a sample that, as a whole, favours compounds with a hit. Of some 83,000 tested, about 20% had one in any assay.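 Note: values are percent growth. 100 is the growth of untreated cells, values between 100 and 0 indicate rising inhibition; between -100 and 0 indicates cell death.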 Calls of active or inactive are those of the source. How the source made its calls: active means growth percent below 10; inactive means the rest.

Assays:
Experiment in all cases: NCI-60 one-dose screen, 48 h (100 = growth as untreated, 0 = no growth, -100 = all killed)
Conditions in all cases: 10 µM unless noted
NCI-H23 lung = test system: NCI-H23 lung
NCI-H226 lung = test system: NCI-H226 lung
NCI-H322M lung = test system: NCI-H322M lung
HOP-62 NSCLC = test system: HOP-62 NSCLC
NCI-H460 lung = test system: NCI-H460 lung
HOP-92 NSCLC = test system: HOP-92 NSCLC
NCI-H522 lung = test system: NCI-H522 lung
A549/ATCC NSCLC = test system: A549/ATCC NSCLC
786-0 renal = test system: 786-0 renal
COLO 205 colon = test system: COLO 205 colon
DU-145 prostate = test system: DU-145 prostate
K-562 leukemia = test system: K-562 leukemia
MALME-3M melanoma = test system: MALME-3M melanoma
RXF 393 renal = test system: RXF 393 renal
SF-268 CNS = test system: SF-268 CNS
SF-295 CNS = test system: SF-295 CNS
SF-539 CNS = test system: SF-539 CNS
UACC-257 melanoma = test system: UACC-257 melanoma
M14 melanoma = test system: M14 melanoma
MDA-MB-231 breast = test system: MDA-MB-231 breast

Measured: growth

O=C(/C=C/c1cccc(OCc2ccc(F)cc2)c1)c1nc2ccccc2[nH]1
inactive: NCI-H23 lung 73% | NCI-H226 lung 42.2% | NCI-H322M lung 114% | HOP-62 NSCLC 71.1% | NCI-H460 lung 76.8% | HOP-92 NSCLC 27.5% | NCI-H522 lung 63.5% | A549/ATCC NSCLC 49.5% | COLO 205 colon 13.8% | DU-145 prostate 70.3% | MALME-3M melanoma 95.8% | RXF 393 renal 57.7% | SF-268 CNS 95.1% | SF-295 CNS 74.2% | SF-539 CNS 44.7% | UACC-257 melanoma 76.1% | M14 melanoma 13.8%
active: 786-0 renal -46.1% | K-562 leukemia -14.6%

C[C@H]1CN(C(=O)c2ccc3c(NNC(=O)c4ccncn4)nc4cc(F)c(F)cc4n23)CCN1
inactive: NCI-H23 lung 37.5% | NCI-H322M lung 32.2% | HOP-62 NSCLC 18.7% | HOP-92 NSCLC 65.4% | NCI-H522 lung 67.9% | A549/ATCC NSCLC 19.4% | DU-145 prostate 41.3% | MALME-3M melanoma 33.6% | MDA-MB-231 breast 45.7% | RXF 393 renal 52.9% | SF-268 CNS 27.4% | SF-295 CNS 12.4% | UACC-257 melanoma 22.3%
active: NCI-H226 lung 6.31% | NCI-H460 lung 6.66% | 786-0 renal -14.4% | COLO 205 colon 9.98% | SF-539 CNS 8.55% | M14 melanoma -24.8%

O=C1N/C(=N\c2nccs2)S/C1=C\C=C/c1ccccc1
inactive: NCI-H23 lung 55.8% | NCI-H226 lung 81.5% | NCI-H322M lung 30.4% | HOP-62 NSCLC 43% | NCI-H460 lung 26.4% | HOP-92 NSCLC 64% | NCI-H522 lung 19.8% | 786-0 renal 31% | COLO 205 colon 33.2% | DU-145 prostate 49.1% | MALME-3M melanoma 42.6% | MDA-MB-231 breast 51.6% | RXF 393 renal 88.6% | SF-268 CNS 39.2% | SF-295 CNS 21.9% | SF-539 CNS 13%
active: A549/ATCC NSCLC -81.1% | UACC-257 melanoma 8.23% | M14 melanoma -21%

COc1ccc(C(=O)/C=C/c2cccnc2)cc1S(N)(=O)=O
inactive: NCI-H23 lung 22.3% | NCI-H226 lung 77.3% | NCI-H322M lung 52% | HOP-62 NSCLC 27.5% | NCI-H460 lung 19.9% | HOP-92 NSCLC 56.5% | A549/ATCC NSCLC 42.7% | 786-0 renal 50.4% | COLO 205 colon 23.9% | DU-145 prostate 22% | MALME-3M melanoma 77.5% | MDA-MB-231 breast 60.5% | RXF 393 renal 54.1% | SF-268 CNS 44.4% | SF-295 CNS 38.9% | UACC-257 melanoma 72.1%
active: NCI-H522 lung -67.8% | SF-539 CNS 3.62%

O=C(/C=C/c1cccc(OCc2ccccc2)c1)c1nc2ccccc2[nH]1
active: NCI-H226 lung 1.49% | 786-0 renal -60.7% | COLO 205 colon -31.7% | K-562 leukemia -8.72% | SF-539 CNS -56.5% | M14 melanoma 1.55%
inactive: NCI-H23 lung 63.7% | NCI-H322M lung 92.3% | HOP-62 NSCLC 50.5% | NCI-H460 lung 63% | HOP-92 NSCLC 22.7% | NCI-H522 lung 72.8% | A549/ATCC NSCLC 39.1% | DU-145 prostate 55.9% | MALME-3M melanoma 90.9% | RXF 393 renal 20.4% | SF-268 CNS 62.3% | SF-295 CNS 69.9% | UACC-257 melanoma 70.1%

CCN(CC)C(=O)N/C(N)=N/c1nc2ccccc2s1
inactive: NCI-H23 lung 34.5% | NCI-H226 lung 39.4% | NCI-H322M lung 81.4% | HOP-62 NSCLC 68.9% | NCI-H460 lung 67% | HOP-92 NSCLC 72.2% | NCI-H522 lung 51.2% | A549/ATCC NSCLC 62.9% | 786-0 renal 63.2% | COLO 205 colon 86.4% | DU-145 prostate 48.8% | K-562 leukemia 30.3% | MALME-3M melanoma 56.8% | RXF 393 renal 58.5% | SF-268 CNS 72.6% | SF-295 CNS 32.5% | SF-539 CNS 69.7% | UACC-257 melanoma 40.5% | M14 melanoma 71.9%

COc1ccc(C(=O)/C=C/c2cccc(Cl)c2Cl)cc1S(N)(=O)=O
inactive: NCI-H226 lung 18.7% | NCI-H322M lung 11.5% | HOP-92 NSCLC 21.9% | MALME-3M melanoma 23.1% | SF-268 CNS 18% | UACC-257 melanoma 34.8%
active: NCI-H23 lung -15.6% | HOP-62 NSCLC -69.2% | NCI-H460 lung -0.608% | NCI-H522 lung -56.3% | A549/ATCC NSCLC -2.67% | 786-0 renal -71.2% | COLO 205 colon -79.3% | DU-145 prostate -76.3% | MDA-MB-231 breast 1.88% | RXF 393 renal -71% | SF-295 CNS -38.1% | SF-539 CNS -75.5%

Cc1c(C(=O)NNC(=O)Nc2ccc(Cl)cc2)nnn1-c1ccc(Br)cc1
inactive: NCI-H23 lung 102% | NCI-H226 lung 103% | NCI-H322M lung 90.3% | HOP-62 NSCLC 97.1% | NCI-H460 lung 107% | HOP-92 NSCLC 92.8% | NCI-H522 lung 96.4% | A549/ATCC NSCLC 96.9% | 786-0 renal 96.7% | COLO 205 colon 107% | DU-145 prostate 99.5% | K-562 leukemia 92.2% | MALME-3M melanoma 90.7% | RXF 393 renal 90.5% | SF-268 CNS 103% | SF-295 CNS 98.8% | SF-539 CNS 102% | UACC-257 melanoma 99% | M14 melanoma 101%
